Results: the supplement of paper PMC3414501
Where a name gives a salt, the structure may show the parent alone. Unmarked numbers belong to inactive results. Cut-off read from the data, not from the text of the source: active = 2 or more and inactive = the rest.

What follows are molecules tested on S. cerevisiae BY4741 (wild-type), vegetative growth in YPD (assay: growth sensitivity score (doubling time z-score vs DMSO controls); higher = slower growth, strongly negative scores also mark growth inhibition (complete suppression), active = hit call of the paper).
How it was run: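 Yeast (Saccharomyces cerevisiae BY4741 and AD1-9) was grown in rich medium in microtiter plates from a starting OD600 of 0.065, with optical density read every 15 min over 24 hours. The growth sensitivity score was the difference between compound and solvent-only means, divided by the solvent-only standard deviation. Every experiment had eight solvent-only wells.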

Structure (SMILES)	growth sensitivity score
CNS(=O)(=O)Cc1ccc2[nH]cc(CCN(C)C)c2c1 [Sumatriptan succinate] (stock concentration (mM, diluted 1:100): 7.2)	-1.56
CC(=O)[C@@]1(O)CC[C@H]2[C@@H]3C[C@H](C)C4=CC(=O)CC[C@]4(C)[C@H]3CC[C@@]21C [Medroxyprogesterone] (stock concentration (mM, diluted 1:100): 10)	-0.01
C[C@@H](c1ncncc1F)[C@](O)(Cn1cncn1)c1ccc(F)cc1F [Voriconazole] (stock concentration (mM, diluted 1:100): 9.9)	43.3 (active)
C=CC[C@@H]1/C=C(\C)C[C@H](C)C[C@H](OC)[C@H]2O[C@@](O)(C(=O)C(=O)N3CCCC[C@H]3C(=O)O[C@H](/C(C)=C/[C@@H]3CC[C@@H](O)[C@H](OC)C3)[C@H](C)[C@@H](O)CC1=O)[C@H](C)C[C@@H]2OC [Tacrolimus] (stock concentration (mM, diluted 1:100): 10)	12 (active)
CCOC(=O)OC(C)OC1=C(C(=O)Nc2ccccn2)N(C)S(=O)(=O)c2ccccc21 (centres undefined) [Ampiroxicam] (stock concentration (mM, diluted 1:100): 10)	-0.19
CN(C)CCCSc1ccccc1NC(=O)/C=C/c1ccccc1 [Cinanserin] (stock concentration (mM, diluted 1:100): 10)	1.35
CC[C@@H]1C(=O)OC[C@@H]1Cc1cncn1C [Pilocarpine hydrochloride] (stock concentration (mM, diluted 1:100): 10)	0.72
Nc1ncnc2c1ncn2[C@@H]1O[C@H](CO)C[C@@H]1O [3-Deoxydenosine] (stock concentration (mM, diluted 1:100): 10)	1.06
CN1CCN(c2c(F)cc3c(=O)c(C(=O)O)cn4c3c2SCC4)CC1 [Rufloxacin hydrochloride] (stock concentration (mM, diluted 1:100): 10)	-0.18
CC[C@H](C)C(=O)O[C@H]1C[C@H](O)C=C2C=C[C@H](C)[C@H](CC[C@@H](O)C[C@@H](O)CC(=O)O)[C@H]21 [Pravastatin sodium] (stock concentration (mM, diluted 1:100): 9.5)	0.4
Cn1nnc2c(C(N)=O)ncn2c1=O [Temozolomide] (stock concentration (mM, diluted 1:100): 10)	1.92
Cc1nc2n(c(=O)c1CCN1CCC(c3noc4cc(F)ccc34)CC1)CCCC2 [Risperidone] (stock concentration (mM, diluted 1:100): 10)	-0.68
C[N+]1(C)CCC(OC(=O)C(O)(c2ccccc2)C2CCCC2)C1 (centres undefined) [Glycopyrrolate] (stock concentration (mM, diluted 1:100): 10)	-0.04
NNCCc1ccccc1 [Phenelzine sulfate salt] (stock concentration (mM, diluted 1:100): 10)	0.3
CN1[C@@H](CC(=O)c2ccccc2)CCC[C@H]1C[C@H](O)c1ccccc1 [Lobeline hydrochloride] (stock concentration (mM, diluted 1:100): 10)	0.72
CC(=O)O[C@H]1C[C@@H]2CC[C@@H]3[C@H](CC[C@@]4(C)[C@H]3C[C@H]([N+]3(C)CCCCC3)[C@@H]4OC(C)=O)[C@@]2(C)C[C@@H]1N1CCCCC1 [Vecuronium bromide] (stock concentration (mM, diluted 1:100): 10)	0.21
Cc1ccsc1C(=CCCN1CCC[C@@H](C(=O)O)C1)c1sccc1C [Tiagabine hydrochloride] (stock concentration (mM, diluted 1:100): 9.1)	0.29
CNCC[C@H](Oc1cccc2ccccc12)c1cccs1 [Duloxetine hydrochloride] (stock concentration (mM, diluted 1:100): 8.9)	21.8 (active)
O=C(CCNNC(=O)c1ccncc1)NCc1ccccc1 [Nialamide] (stock concentration (mM, diluted 1:100): 10)	0.19
